High-throughput results as filed in PubChem BioAssay.
TR SRC2 fluor cs – counter-screen for TRb-SRC2 inhibitors: fluorescence interference | TRb/SRC2 Texas Red total fluorescence interference | Potency, µM (top dose mostly 106 µM), inactives show top-dose fluorescence change, negative = quenching | hit rate 0.29% among 280,000 | AID 1479; active = well fitted curve in either direction with a large enough effect; inconclusive = small, poorly fitted or top-dose-only effect
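Human TRβ ligand-binding domain (0.6 uM) and Texas Red SRC2 peptide (20 nM) in Tris buffer with 1 uM T3 and 5% DMSO were incubated with pinned compound for 5 hr at ambient temperature. Total fluorescence was computed as S + 2P (555/632 nm).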
Tau fibril FP – inhibitors of human tau fibril formation | AID 1468 | hit rate 0.39% among 280,000 | Potency, µM (top dose mostly 57.7 µM), without a hit: top-dose activity, negative = inhibition, most hits filed as inhibitors | K18 P301L tau heparin fibrillization, Alexa594 FP, 6 h; also: nearly all actives have a fitted effect of over 55% in size
Target sequence (P10636 561-689 P618L limits assumed): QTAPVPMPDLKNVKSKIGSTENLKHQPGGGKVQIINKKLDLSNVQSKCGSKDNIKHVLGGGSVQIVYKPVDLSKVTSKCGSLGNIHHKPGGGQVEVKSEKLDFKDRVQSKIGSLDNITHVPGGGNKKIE
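Human tau K18 […] P301L fragment, 15 uM unlabeled plus 0.24 uM Alexa 594-labeled tau (final), with compound and 20 uM heparin in 100 mM sodium acetate pH 7; 6 hr at 37 C, then Alexa 594 FP read.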
Tau fluor cs – counter-screen for tau fibril formation inhibitors; hit rate 0.93% among 280,000; tau K18 P301L Alexa594 fluorescence, heparin fibrillization; Potency, µM (series often up to 57.7 µM), for inactives: at the top dose activity change, negative = decrease; also: nearly all actives have a fitted effect of over 55% in size
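Human K18 P301L tau (15 uM unlabeled plus 0.24 uM Alexa 594-labeled, final) in 100 mM sodium acetate pH 7 was mixed with compound and 20 uM heparin and incubated 6 hr at 37 C.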
TRb-SRC2 inh – inhibitors of human thyroid hormone receptor beta-SRC2 interaction; hit rate 0.065% among 280,000; Potency, µM (titrated, usually from 106 µM), inactives show top-dose activity change, negative = inhibition, hits mostly inhibitors; TRbeta-SRC2 peptide binding, fluorescence polarization; receptor liganded with 1 µM T3; AID 1469; P10828;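 also: plate controls were bound peptide for no effect and peptide without receptor for full effect; nearly all actives have a fitted effect of over 50% in size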
Target sequence (P10828 whole entry, looked up): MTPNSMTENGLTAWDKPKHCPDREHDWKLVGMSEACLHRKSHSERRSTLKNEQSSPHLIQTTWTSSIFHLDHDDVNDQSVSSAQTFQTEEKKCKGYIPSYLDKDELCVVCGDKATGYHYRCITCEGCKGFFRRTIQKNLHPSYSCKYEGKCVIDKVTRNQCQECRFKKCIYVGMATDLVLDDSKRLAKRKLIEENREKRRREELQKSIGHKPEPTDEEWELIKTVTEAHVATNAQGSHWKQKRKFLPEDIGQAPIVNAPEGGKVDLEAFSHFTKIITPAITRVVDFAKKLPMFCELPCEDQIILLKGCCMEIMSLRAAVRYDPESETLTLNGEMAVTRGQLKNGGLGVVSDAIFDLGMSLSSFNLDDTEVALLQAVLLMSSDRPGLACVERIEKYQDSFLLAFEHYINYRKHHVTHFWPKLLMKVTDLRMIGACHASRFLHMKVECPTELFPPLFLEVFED
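Binding of a 20-amino-acid Texas Red SRC2 peptide (20 nM) to TRb ligand-binding domain (0.6 uM) with agonist T3 at 1 uM was followed by fluorescence polarization after a 5 hr room-temperature incubation.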
Tau fibril ThT – tau fibrillization inhibition (ThT binding). recombinant tau K18 P301L, heparin-induced fibrillization, ThT fluorescence. Potency, µM (titrated, usually from 57.4 µM), for the others: at the top dose activity, negative = inhibition, usual class: inhibitors. hit rate 2.1% among 270,000. AID 1460; also: nearly all actives have a fitted effect of over 55% in size
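Fibril formation assay: tau K18 P301L at 15 uM with trace Alexa 594 label, heparin inducer 20 uM, pH 7 sodium acetate buffer, 37 C for 6 hr; endpoint ThT signal.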
GoLoco inh red – inhibitors of human Gai1-RGS12 GoLoco interaction (red fluorophore); hit rate 0.44% among 230,000; Gai1:RGS12 GoLoco peptide FP, rhodamine, 10 min; Potency, µM (titrated, usually from 61.6 µM), for inactives: at the highest dose activity, negative = inhibition, most hits filed as inhibitors; active = well fitted inhibition curve with a large enough effect, not every such curve was filed as active; inactive = no such curve, though single readings can be large or run the other way; also: nearly all actives have a fitted effect of over 30% in size
* marks the source's active call; other numbers are inactive results; ? = inconclusive; . = no result shown; [ ] = dose if it differs, or a comment. Compounds with a hit are over-represented: about 3.2% of the library has one in this group of screens. Unless noted, calls follow the shape of the dose curve; as a rule, active = well fitted curve in the direction sought with a large enough effect; inconclusive = small, poorly fitted or top-dose-only effect, or another doubt; inactive = no such curve, though single readings can be large; an effect the other way counts as inactive or inconclusive. Unless noted, % is scaled to controls: 0 for no effect and ±100 for the full control effect; potency is read from the fitted curve at half-maximal effect.

SMILES	TR SRC2 fluor cs	Tau fibril FP	Tau fluor cs	TRb-SRC2 inh	Tau fibril ThT	GoLoco inh red
O=c1[nH]c2ccc(Br)cc2c(-c2ccccc2)c1CN1CCOCC1	-5%	?	-18%	1%	22µM*	5%
O=C(NCc1nc2cccnc2n1Cc1ccc(F)cc1)c1ccccc1C(F)(F)F	-9%	-6%	-4%	-4%	6%	.
COc1cccc(Nc2nc(-c3ccc4c(c3)OCCO4)cs2)c1	-4%	-8%	11µM*[quencher]	-1%	7.1µM*	13%
Nc1nc(N)c(N=Nc2ccc(Cl)cc2)c(=O)[nH]1	-2%	8%	-2%	-4%	?	2%
COc1cc(/C=C2/SC(=S)NC2=O)ccc1OS(=O)(=O)c1ccc(C)cc1	-5%	0%	?	17%	16µM*	27%
COc1ccc2[nH]c3c(N4CCC(O)(c5cccc(C(F)(F)F)c5)CC4)ncnc3c2c1	-4%	13%	16µM*[quencher]	3%	?	6%
O=C1NC(=O)/C(=C\c2ccc(Sc3ccc(Cl)cc3)o2)N1	-4%	-2%	-13%	0%	-15%	23%
CCOC(=O)C/C(C)=N\Nc1nc(-c2ccccc2)cs1	-7%	?	?	4%	14µM*	25%
CC(=O)c1ccc(N2CCC(c3cc(-c4ccc(Cl)cc4)n[nH]3)CC2)c([N+](=O)[O-])c1	-2%	?	?	7%	4.5µM*	5%
CCO[C@H](c1cc(OC)cc([N+](=O)[O-])c1OC)[C@H](C)/C=C\CC(=O)OC	-7%[11.2 µM]	-12%[11.6 µM]	-9%[11.6 µM]	1%[11.2 µM]	-5%[11.5 µM]	.
COC(=O)c1ccc(OC)c(CN2CCCN(Cc3ccc(C)cc3)S2(=O)=O)c1	-2%	-7%	-26%	-2%	-7%	.
Oc1[nH]c2ccc(Br)cc2c1N=NC(=S)N1CCOCC1	-7%	0%	?	-5%	10µM*	3%
O=C(NCc1cccs1)c1ccc([N+](=O)[O-])cc1	0.1µM*[quencher]	10%	-10%	?	-12%	-14%
Cc1cc(C(=O)O)ccc1-n1c(C)cc(/C=C(/C#N)C(=O)Nc2ccccc2)c1C	2%	3%	4%	-2%	-6%	-2%
CCOc1ccccc1C(=O)Nc1cc(Cl)ccc1O	-3%	?	18µM*[quencher]	10%	?	7%
CCCCCCCCOc1ccc(C2OC34CCCCC3C(C#N)(C#N)C2(C#N)C(=N)O4)cc1 (stereo not drawn)	5%	-8%	-18%	-19%	?	28µM*
CNC(=S)N/N=C/c1ccc(-c2ccc(Cl)c([N+](=O)[O-])c2)o1	-3%	-13%	?	-2%	?	27%
CCCCCCCCCCCC[N+](C)(C)[O-]	-4%[201 µM]	.	.	2%[201 µM]	.	.
CC(=O)/C=C(\C)N=Nc1c(O)[nH]c2ccccc12	-3%	-4%	-11%	-1%	7.9µM*	-2%
COc1ccc(NC(=O)C(Cl)=C(Cl)Cl)cn1	0%	5%	8%	0%	-2%	5%
Cc1ccccc1N1C(=O)C(Cl)=C(N2CCCCCC2)C1=O	-4%	?	-25%	1%	?	11%
Cc1nc(C)c(-c2csc(Nc3ccc(F)cc3)n2)s1	-3%	?	20µM*[quencher]	2%	?	-2%
Cc1ccc(Nc2cc(C)c3c(O)cccc3n2)cc1C	-1%	?	14µM*[quencher]	-7%	.	-5%
Cc1ccc(C(O)C2=CCCC2=O)cc1 (stereo not drawn)	-2%	11%	0%	3%	-4%	3%
CCN(CCCNC(=O)c1cc(Nc2ccc(OC)cc2OC)nc2ccccc12)c1cccc(C)c1	-1%	5%	7.1µM*[quencher]	3%	?	.
SMILES	TR SRC2 fluor cs	Tau fibril FP	Tau fluor cs	TRb-SRC2 inh	Tau fibril ThT	GoLoco inh red
Oc1c(N=Nc2ccccn2)ccc2ccccc12	-10%	?	?	-2%	4.5µM*	124%
O=C(CSc1nccn1-c1ncc(C(F)(F)F)cc1Cl)c1ccc(Br)cc1	3%	?	-23%	4%	14µM*	7%
COc1cc(/C=N/NC(=O)C(Cc2c[nH]c3ccccc23)NC(=O)OCC(C)C)cc([N+](=O)[O-])c1OCc1ccccc1 (stereo not drawn)	-1%	16%	?	-2%	-17%	13%
COc1ccc2[nH]c(C)c(CCNC(=S)Nc3cccc(C)c3)c2c1	-6%	15%	16µM*[quencher]	5%	?	8%
CC1CCN(S(=O)(=O)c2ccc3c(c2)N(CC(=O)NCCc2ccc(Cl)cc2)C(=O)CO3)CC1	1%	1%	-25%	0%	-9%	.
Cc1cc(C)c2nc3sc(C(=O)N4CCOCC4)c(N)c3cc2c1	-6%	10%	?	5%	?	-9%
Cc1ccc(C)c(Cn2c(SCC(=O)NCc3ccccc3)nc3ccccc32)c1	-1%	6%	-2%	-4%	-10%	.
Nc1ncnc2c1ncn2[C@@H]1O[C@H](COP(=O)(O)OP(=O)(O)CP(=O)(O)O)[C@@H](O)[C@H]1O	0%	6%	-9%	-2%	-5%	1%
Cc1cccc(N=C2NC(=O)/C(=C3/C(=O)N(C)c4ccccc43)S2)c1C	-1%	2%	?	-11%	10µM*	.
CCN(CC)c1ccc(N=Cc2c(C)[nH]c3ccccc23)cc1	?	?	?	?	8.9µM*	31%
